Shiga toxin inh – Shiga toxin inhibition; Vero cells, Shiga toxin protein synthesis inhibition reporter; inhibition, % at 38.7 µM; 290,000 tested, 9.2% active; in the data active means inhibition mostly above about 28%, no sharp cut-off; inactive means mostly below about 43%; further: 0% is about no effect
Sm TGR inh – blocks Schistosoma mansoni thioredoxin glutathione reductase. purified TGR, DTNB reduction, TNB absorbance 405 nm. Potency, µM (top dose mostly 114 µM), inactives show top-dose activity change, negative = inhibition, actives largely listed as inhibitors. 360,000 tested, 3% active; further: potency means the concentration at half of the fitted maximal effect; on the % scale 0 is the no-effect control and ±100 the full control effect; nearly all actives have a fitted effect of over 60% in size
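Kinetic colorimetric format: TGR-catalysed, NADPH-driven DTNB reduction monitored via TNB absorbance. Enzyme dispensed at 20 nM; compound exposure 15 min at room temperature before reaction start.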
FBPA Giardia inh – inhibitors of Giardia lamblia fructose-1,6-bisphosphate aldolase. purified Giardia FBPA. Potency, µM (top dose mostly 59.6 µM), inactives show at the top dose activity, negative = inhibition, actives largely listed as inhibitors. A8B2U2. 290,000 tested, 0.71% active; further: potency means the concentration at half of the fitted maximal effect; on the % scale 0 is the no-effect control and ±100 the full control effect; nearly all actives have a fitted effect of over 55% in size
Target sequence (A8B2U2 whole entry, looked up): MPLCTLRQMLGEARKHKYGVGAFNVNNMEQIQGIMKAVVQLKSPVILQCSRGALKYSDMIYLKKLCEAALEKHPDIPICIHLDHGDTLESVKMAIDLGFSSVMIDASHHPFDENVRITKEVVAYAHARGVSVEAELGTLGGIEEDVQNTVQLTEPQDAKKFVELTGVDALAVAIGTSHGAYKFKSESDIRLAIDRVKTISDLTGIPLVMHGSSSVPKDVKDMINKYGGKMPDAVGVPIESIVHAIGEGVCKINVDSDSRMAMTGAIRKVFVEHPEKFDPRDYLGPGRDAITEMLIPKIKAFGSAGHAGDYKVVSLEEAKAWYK
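Giardia FBPA (40 nM reagent) was preincubated 10 min at RT with compound (up to 57.5 uM final), then substrate plus GAPDH/TPI/NAD/arsenate coupling system with diaphorase/resazurin was added; resorufin fluorescence (525/598 nm) was read after 20 min.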
Cycloheximide cs – counter-screen for Shiga toxin inhibitors: cycloheximide protein synthesis inhibition. cell reporter, cycloheximide protein synthesis inhibition counterscreen. max response, %. 300,000 tested, 12% active. AID 2314; in the data active means max response mostly above about 13%, no sharp cut-off; inactive means mostly below about 14%; further: read at 38.3 µM for the half of the compounds with a filed dose; 0% is about no effect
LmPK inhibitor – inhibitors of Leishmania mexicana pyruvate kinase; Q27686; purified LmPK, Kinase-Glo ATP luminescence, 1 h; Potency, µM (top dose mostly 57.5 µM), without a hit: top-dose activity change, negative = inhibition, actives largely listed as inhibitors; 290,000 tested, 0.37% active; further: potency means the concentration at half of the fitted maximal effect; on the % scale 0 is the no-effect control and ±100 the full control effect
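Screened at intermediate enzyme activity to detect both inhibitors and activators: LmPK at 0.1 nM, with a 0.5 nM enzyme column as activation reference. PEP 0.5 mM, ADP 0.1 mM; ATP detected by luminescence after 1 h.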
TbPYK inhibitor – blocks Trypanosoma brucei pyruvate kinase | Q57TT1 | TbPYK enzyme, Kinase-Glo Plus ATP luminescence, 45 min | Potency, µM (series often up to 76.8 µM), for the others: at the top dose activity, negative = inhibition, most hits filed as inhibitors | 410,000 tested, 0.12% active | AID 624173; further: potency means the concentration at half of the fitted maximal effect; on the % scale 0 is the no-effect control and ±100 the full control effect; nearly all actives have a fitted effect of over 50% in size
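T. brucei PYK with substrate was exposed to pin-transferred compounds across a concentration series, then started with 130 uM ADP (final). After 45 min at room temperature, Kinase-Glo Plus luminescence was read, normalized and curve-fitted.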
* marks the source's active call; other numbers are inactive results; ? = inconclusive; nt = no result shown; [ ] = remark or other dose. Only a selection was taken, and hits are over-represented in it overall. Unless noted, the call rests on the fitted dose curve; in most records, active means well fitted curve in the direction sought with a large enough effect; inconclusive means small, poorly fitted or top-dose-only effect, or another doubt; inactive means no such curve, though single readings can be large; an effect the other way counts as inactive or inconclusive.

SMILES	Shiga toxin inh	Sm TGR inh	FBPA Giardia inh	Cycloheximide cs	LmPK inhibitor	TbPYK inhibitor
CCc1ccc(S(=O)(=O)c2cn(Cc3ccc(OC)cc3)c3cc(OC)c(OC)cc3c2=O)cc1	nt	5%	nt	nt	nt	12%
COc1ccc(/C(C)=N/Nc2ccc(F)cc2F)c(O)c1	74*	-25%	-3%	42*	-1%	-5%
CCCc1ccc(OCc2nc(-c3ccc(NC(=O)c4cccs4)cc3)no2)cc1	176*	-14%	1%	80*	-12%	1%
COc1ccc(OC)c(-c2csc(CCn3nc(C)cc3C)n2)c1	-6	6%	-2%	3	2%	1%
COc1cccc(C(=O)NCc2cn3ccccc3n2)c1	nt	2%	nt	nt	nt	0%
Oc1c(N=Nc2ccccn2)ccc2ccccc12	79*	-4%	-15%	36*	13µM*	?
CCc1ccc(NC(=O)COc2coc(CN3CCN(c4ccccc4)CC3)cc2=O)cc1	nt	-8%	nt	nt	nt	-1%
COc1cc(C(=O)NCC2CCCO2)ccc1OCc1ccccc1 (stereo not drawn)	10	5%	nt	6	-2%	-6%
Cn1sc(=O)n(Cc2ccccc2)c1=O	-9	nt	-25%	-10	nt	nt
COc1ccc(NS(=O)(=O)c2cccc(C(=O)N/N=C/c3ccc4c(c3)OCCO4)c2)cc1	-6	10%	-5%	8	2%	3%
CCCc1ccc2oc(C(=O)N(Cc3nccn3C)C(C)C)c(C)c2c1	35*	-1%	-5%	21*	9%	-7%
COC(=O)C(CCSC)NC(=O)c1cc2c(n(-c3ccccc3)c1=O)CCCC2=O (stereo not drawn)	38	13%	-2%	16*	2%	1%
Cc1c(CCOC(=O)C23CC4CC(CC(C4)C2)C3)sc[n+]1CC#N	-9	4.5µM*	-2%	10	0%	2%
O=C1NC[C@@H](c2ccccc2)OC(=O)[C@@H](Cc2ccc(F)cc2)C/C=C\C[C@@H]1CC(=O)N(CCO)Cc1ccccc1	nt	nt	nt	nt	nt	-6%
Cc1cccc(N(C)C(=O)c2cnn(-c3ccccc3)c2C)c1	40*	-3%	8%	24*	-7%	3%
Cc1ccc(CNC(=O)c2nnn(Cc3ccc(F)cc3)c2N)cc1	nt	1%	nt	nt	nt	3%
CCCNc1ncnc2[nH]ncc12	nt	nt	nt	nt	nt	2%
COc1ccc(-c2cc(=Nc3cccc(C(=O)O)c3)c3cc(C)ccc3o2)cc1	98*	0%	5%	59*	-3%[11.5 µM]	-9%
COc1ccc(Nc2nc3ccccc3n3nnnc23)cc1	28	5%	0%	12	2%	-3%
CN(CC(=O)N1CCc2ccccc21)S(=O)(=O)c1cccs1	99*	1%	-3%	61*	2%	-6%
COc1ccccc1C(=O)O/N=C(\c1ccccc1)c1ccncc1	5	13%	1%	0	8%	-2%
Clc1ccsc1-c1ccnc(-n2cccc2)n1	52*	5%	0%	22*	1%	8%
O=C(CN1CCCCC1CO)c1ccc(OC(F)F)cc1 (stereo not drawn)	-3	-2%	3%	-2	2%	-2%
Nc1[nH]c(N=NC(=O)c2ccc(Cl)cc2)c2ccccc12	95*	0%	-5%	32*	0%	-2%
S=c1[nH]nc(Cc2n[nH]c(=S)n2-c2ccccc2)n1-c1ccccc1	-10	0%	-18%	-5	-1%	?
SMILES	Shiga toxin inh	Sm TGR inh	FBPA Giardia inh	Cycloheximide cs	LmPK inhibitor	TbPYK inhibitor
Cc1cccc(C)c1N1C(=O)C2ON(c3ccccc3)C(c3ccncc3)C2C1=O (stereo not drawn)	-7	-18%	16%	-3	3%	-25%
O=C(CSc1nnc(COc2ccccc2)n1Cc1ccco1)c1ccc(F)cc1	26	-9%	-2%	37*	6%	-15%
Cc1c(C)n(CCc2ccccc2)c2ncnc(NCCCN(C)C)c12	28*	-1%	5%	18	-3%	6%
CC(C)CC1c2[nH]c3ccccc3c2CCN1C(=O)c1cnccn1 (stereo not drawn)	76*	-31%	0%	51*	-3%	-5%
O=C(O)c1c(NC(=O)c2cccc3ccccc23)sc2c1CCC2	16	-9%	-3%	-2	0%	3%
COc1cc(C(=O)N2CCN(c3ccccc3)CC2)c2ccccc2n1	nt	nt	nt	nt	nt	0%
CCC(Oc1ccccc1)C(=O)Nc1nc2ccccc2[nH]1 (stereo not drawn)	35	0%	-12%	21*	-3%	1%
O=C(c1cccn2c(=O)c3cc4ccccc4cc3nc12)N1CCN(c2ccccc2)CC1	35*	3%	10%	23*	-2%	nt
Cc1cccc(NC(=S)NC(=O)c2ccco2)n1	35	14%	-18%	16*	-4%	0%
Cc1cccc(C(=O)Nc2nc(C)c(C(=O)Nc3ccc4c(c3)CCC4)s2)c1	14	1%	-12%	17*	-8%	-4%
CC(=O)Nc1nc(CC(=O)c2ccccc2)cs1	16	-1%	4%	7	0%	-2%
COCCn1c(SCC(=O)c2c[nH]c3ccccc23)nc2cc(C(=O)NCC(C)C)ccc2c1=O	nt	-7%	nt	nt	nt	-6%
C/C(=N\NC(=O)c1ccccc1F)c1ccc(C#N)cc1	129*	-3%	6%	38*	-5%	-1%
Fc1ccc(C[n+]2csc3ccccc32)cc1	46	0%	-15%	13	5%	?
Cc1ccc(NC(=O)CCc2c[nH]c3ccccc23)nc1	35*	-6%	nt	11*	1%	0%
Cc1ccc(C(=O)Nc2ccc3cn[nH]c3c2)cc1S(=O)(=O)N1CCOCC1	49*	-1%	-18%	21*	3%	0%
C/C=C/c1ccc(OCCCCOc2ccc(OC)cc2)c(OC)c1	-4	-2%	4%	-3	-2%	-4%
CCOc1cc(C(=S)N2CCN(C)CC2)ccc1OCC(=O)N1CCCC1	nt	nt	nt	nt	nt	3%
Cc1ccc(-c2ccc(CCC(=O)O)n2-c2ccc(C)c(Cl)c2)cc1	nt	18µM*	nt	nt	nt	-11%
COc1ccc2nc(NC(=O)c3sc4nc(C)cc(C)c4c3N)sc2c1	76*	0%	-3%	36*	2%	-4%
CC(NC(=O)CSc1nnnn1C1CC1)c1ccccc1Br (stereo not drawn)	nt	nt	nt	nt	nt	4%
COC(=O)CCNC(=O)N1CCN(c2nnc(C)c3c(C)n(-c4ccc(Cl)cc4)nc23)CC1	nt	-8%	nt	nt	nt	0%
O=C1CNC(=S)N1c1nc2ccccc2s1	82*	2%	?	29*	-21%	1%
O=C(OCC1(COC(=O)c2cccnc2)CCCC(COC(=O)c2cccnc2)(COC(=O)c2cccnc2)C1O)c1cccnc1	nt	nt	nt	nt	nt	-7%
